Test results reported in PubChem BioAssay AID1159580 (chemical genetic matrix, 2015).
About 2,000 (36%) of roughly 5,500 compounds were called active. Roughly 18% stayed inconclusive and do not appear here. Rule as the data show it: active = normalized growth mostly below about 0.91 (no sharp cut-off); inconclusive = no clear call, values can overlap the other calls; inactive = mostly above about 0.92. This is one part of the list.

Test: chemical genetic growth profiling, strain panel (AID 1159580);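 also: tested at 20 µM; growth read once vehicle control cultures reached saturation at 30 °C; 1 = growth at the plate median or of vehicle wells; lower values mean less growth of the strain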
Conditions: growth OD
[1] = S. cerevisiae deletion strains, locus YAL013W, strain DEP1, hits give low values
[2] = S. cerevisiae deletion strains, locus YBR229C, strain ROT2, hits give low values
[3] = S. cerevisiae deletion strains, locus YCL061C, strain MRC1, hits give low values
[4] = S. cerevisiae deletion strains, locus YDL101C, strain DUN1, hits give low values
[5] = S. cerevisiae deletion strains, locus YDR150W, strain NUM1, hits give low values
[6] = S. cerevisiae deletion strains, locus YEL061C, strain CIN8, hits give low values
[7] = S. cerevisiae deletion strains, locus YGR078C, strain PAC10, hits give low values
[8] = S. cerevisiae deletion strains, locus YHR030C, strain SLT2, hits give low values
[9] = S. cerevisiae deletion strains, locus YHR087W, strain rtc3, hits give low values
[10] = S. cerevisiae deletion strains, locus YJL187C, strain SWE1, hits give low values
[11] = S. cerevisiae deletion strains, locus YJR043C, strain POL32, hits give low values
[12] = S. cerevisiae deletion strains, locus YJR075W, strain HOC1, hits give low values
[13] = S. cerevisiae deletion strains, locus YKL190W, strain CNB1, hits give low values
[14] = S. cerevisiae deletion strains, locus YLR039C, strain RIC1, hits give low values
[15] = S. cerevisiae deletion strains, locus YLR058C, strain SHM2 (second series), hits give low values
[16] = S. cerevisiae deletion strains, locus YLR085C, strain ARP6, hits give low values
[17] = S. cerevisiae deletion strains, locus YLR262C, strain YPT6, hits give low values
[18] = S. cerevisiae deletion strains, locus YML094W, strain GIM5, hits give low values
[19] = S. cerevisiae deletion strains, locus YMR219W, strain ESC1, hits give low values
[20] = S. cerevisiae deletion strains, locus YMR263W, strain SAP30, hits give low values
[21] = S. cerevisiae deletion strains, locus YNL128W, strain TEP1, hits give low values
[22] = S. cerevisiae deletion strains, locus YNL153C, strain GIM3, hits give low values
[23] = S. cerevisiae deletion strains, locus YNL298W, strain CLA4 (second series), hits give low values
[24] = S. cerevisiae deletion strains, locus YNL322C, strain KRE1, hits give low values
[25] = S. cerevisiae deletion strains, locus YNR030W, strain Alg12, hits give low values
[26] = S. cerevisiae deletion strains, locus YOL006C, strain TOP1, hits give low values
[27] = S. cerevisiae deletion strains, locus YPL055C, strain LGE1, hits give low values
[28] = S. cerevisiae deletion strains, locus YPL241C, strain CIN2, hits give low values
[29] = S. cerevisiae deletion strains, locus YPR135W, strain CTF4, hits give low values

Measured: normalized growth

CN1CNc2c(c(=O)n(C)c(=O)n2C)C1
inactive: [1] 0.994 | [2] 0.999 | [3] 0.998 | [4] 0.974 | [5] 0.998 | [6] 0.996 | [7] 0.988 | [8] 1.04 | [9] 0.988 | [10] 1.01 | [11] 0.998 | [12] 1.02 | [13] 1.01 | [14] 1.03 | [15] 1 | [16] 0.979 | [17] 1.01 | [18] 0.974 | [19] 0.998 | [20] 1 | [21] 1 | [22] 0.983 | [23] 1.01 | [24] 0.998 | [25] 1 | [26] 1.02 | [27] 0.953 | [28] 1.07 | [29] 1.01 | S. cerevisiae strains, strain wild type, hits give low values 1

Cc1csc2ncnc(N/N=C\c3ccccc3Cl)c12
inactive: S. cerevisiae deletion strains, locus YAR019C, strain CDC15, hits give low values 0.959 | S. cerevisiae deletion strains, locus YBL105C, strain PKC1, hits give low values 0.96 | S. cerevisiae deletion strains, locus YBR135W, strain CKS1, hits give low values 0.968 | S. cerevisiae deletion strains, locus YBR136W, strain MEC1, hits give low values 0.962 | S. cerevisiae deletion strains, locus YBR160W, strain CDC28, hits give low values 0.954 | S. cerevisiae deletion strains, locus YDL017W, strain CDC7, hits give low values 0.97 | S. cerevisiae deletion strains, locus YDL028C, strain MPS1, hits give low values 0.968 | [4] 0.967 | S. cerevisiae deletion strains, locus YDL108W, strain KIN28, hits give low values 0.962 | S. cerevisiae deletion strains, locus YDL132W, strain cdc53, hits give low values 0.958 | S. cerevisiae deletion strains, locus YDL214C, strain PRR2, hits give low values 0.961 | S. cerevisiae deletion strains, locus YDR052C, strain DBF4, hits give low values 0.977 | S. cerevisiae deletion strains, locus YDR054C, strain cdc34, hits give low values 0.952 | S. cerevisiae deletion strains, locus YDR226W, strain ADK1, hits give low values 0.969 | S. cerevisiae deletion strains, locus YDR477W, strain SNF1, hits give low values 0.958 | S. cerevisiae deletion strains, locus YER123W, strain YCK3, hits give low values 0.931 | S. cerevisiae deletion strains, locus YER133W, strain GLC7, hits give low values 0.967 | S. cerevisiae deletion strains, locus YFL009W, strain cdc4, hits give low values 0.958 | S. cerevisiae deletion strains, locus YFL029C, strain CAK1, hits give low values 0.956 | S. cerevisiae deletion strains, locus YFR003C, strain YPI1, hits give low values 0.96 | S. cerevisiae deletion strains, locus YFR019W, strain FAB1, hits give low values 0.979 | S. cerevisiae deletion strains, locus YFR028C, strain CDC14, hits give low values 0.955 | S. cerevisiae deletion strains, locus YGR040W, strain KSS1, hits give low values 0.942 | S. cerevisiae deletion strains, locus YGR052W, strain FMP48, hits give low values 1.03 | S. cerevisiae deletion strains, locus YGR092W, strain DBF2, hits give low values 0.917 | [8] 1.01 | S. cerevisiae deletion strains, locus YHR079C, strain IRE1, hits give low values 0.997 | S. cerevisiae deletion strains, locus YHR082C, strain KSP1, hits give low values 1.05 | S. cerevisiae deletion strains, locus YHR205W, strain SCH9, hits give low values 0.968 | S. cerevisiae deletion strains, locus YIL147C, strain SLN1, hits give low values 0.968 | S. cerevisiae deletion strains, locus YJL095W, strain BCK1, hits give low values 0.994 | S. cerevisiae deletion strains, locus YJL128C, strain PBS2, hits give low values 0.946 | S. cerevisiae deletion strains, locus YJL157C, strain FAR1, hits give low values 0.947 | S. cerevisiae deletion strains, locus YJR016C, strain ILV3, hits give low values 0.956 | S. cerevisiae deletion strains, locus YJR066W, strain TOR1 (second series), hits give low values 0.918 | S. cerevisiae deletion strains, locus YJR066W, strain TOR1, hits give low values 1.05 | S. cerevisiae deletion strains, locus YKL048C, strain ELM1, hits give low values 0.976 | S. cerevisiae deletion strains, locus YKL067W, strain YNK1, hits give low values 0.947 | S. cerevisiae deletion strains, locus YKL101W, strain HSL1, hits give low values 0.951 | S. cerevisiae deletion strains, locus YKL193C, strain SDS22, hits give low values 0.957 | S. cerevisiae deletion strains, locus YKL203C, strain TOR2, hits give low values 1 | S. cerevisiae deletion strains, locus YLR113W, strain HOG1, hits give low values 0.882 | S. cerevisiae deletion strains, locus YLR133W, strain CKI1, hits give low values 0.951 | S. cerevisiae deletion strains, locus YLR403W, strain SFP1, hits give low values 0.931 | S. cerevisiae deletion strains, locus YML070W, strain DAK1, hits give low values 0.935 | S. cerevisiae deletion strains, locus YMR001C, strain CDC5, hits give low values 0.957 | S. cerevisiae deletion strains, locus YMR205C, strain PFK2 (second series), hits give low values 0.973 | S. cerevisiae deletion strains, locus YMR277W, strain FCP1, hits give low values 0.966 | S. cerevisiae deletion strains, locus YNL006W, strain LST8, hits give low values 0.973 | S. cerevisiae deletion strains, locus YNL020C, strain ARK1, hits give low values 0.958 | S. cerevisiae deletion strains, locus YNL161W, strain CBK1, hits give low values 0.956 | S. cerevisiae deletion strains, locus YNL183C, strain NPR1, hits give low values 1.02 | S. cerevisiae deletion strains, locus YNL207W, strain RIO2, hits give low values 0.965 | S. cerevisiae deletion strains, locus YNL222W, strain SSU72, hits give low values 0.961 | S. cerevisiae deletion strains, locus YNL307C, strain MCK1 (second series), hits give low values 0.962 | S. cerevisiae deletion strains, locus YOL078W, strain AVO1, hits give low values 0.957 | S. cerevisiae deletion strains, locus YOL136C, strain PFK27, hits give low values 0.942 | S. cerevisiae deletion strains, locus YOR061W, strain CKA2, hits give low values 0.973 | S. cerevisiae deletion strains, locus YOR119C, strain RIO1, hits give low values 1.01 | S. cerevisiae deletion strains, locus YOR231W, strain MKK1, hits give low values 0.927 | S. cerevisiae deletion strains, locus YOR329C, strain SCD5, hits give low values 0.96 | S. cerevisiae deletion strains, locus YPL031C, strain PHO85, hits give low values 0.959 | S. cerevisiae deletion strains, locus YPL153C, strain RAD53, hits give low values 0.944 | S. cerevisiae deletion strains, locus YPL204W, strain HRR25, hits give low values 0.936 | S. cerevisiae deletion strains, locus YPL209C, strain IPL1, hits give low values 0.949 | S. cerevisiae deletion strains, locus YPL256C, strain CLN2, hits give low values 0.901 | S. cerevisiae deletion strains, locus YPR025C, strain CCL1, hits give low values 0.968 | S. cerevisiae deletion strains, locus YPR106W, strain ISR1, hits give low values 0.955 | S. cerevisiae deletion strains, locus YPR111W, strain DBF20, hits give low values 0.943 | S. cerevisiae deletion strains, strain NNK1, hits give low values 0.959 | S. cerevisiae deletion strains, strain TSCII, hits give low values 0.957

O=C(N/N=C\c1ccccc1Cl)N/N=C\c1ccccc1Cl
inactive: [2] 0.989 | [3] 1 | [4] 0.992 | [5] 0.88 | [7] 1 | [9] 0.989 | [10] 0.987 | [11] 0.945 | [12] 0.988 | [15] 1 | [17] 0.871 | [19] 1 | [21] 0.976 | [22] 0.996 | [24] 0.977 | [26] 0.769
active: [1] 0.898 | [6] 0.834 | [8] 0.363 | [14] 0.753 | [16] 0.458 | [18] 0.773 | [20] 0.909 | [23] 0.588 | [25] 0.69 | [27] 0.765 | [28] 0.707 | [29] 0.553

O=C(N/N=C\c1ccccc1Cl)c1cccnc1
inactive: [1] 1.02 | [2] 1 | [4] 0.971 | S. cerevisiae deletion strains, locus YDL134C, strain PPH21, hits give low values 1.01 | [5] 0.932 | [6] 1.03 | [7] 1 | S. cerevisiae deletion strains, locus YGR229C, strain SMI1, hits give low values 1.01 | [8] 0.987 | [9] 1.01 | [10] 0.996 | [11] 0.995 | [12] 0.99 | [13] 1.01 | [14] 1.03 | [15] 1.01 | [16] 0.97 | [17] 1.01 | [18] 1 | [19] 1 | [20] 0.945 | [22] 1 | [23] 1 | [24] 1 | [25] 1.01 | [26] 1.03 | [27] 0.886 | [28] 0.996 | [29] 1
